Our source for the outcome and AC50 values is PubChem BioAssay (EPA / NIEHS).

Records with an inconclusive call do not appear. Calls of active or inactive are those of the source. The calls were made as follows, unless noted: active = hit-call score of the fitted dose curve at least 0.9, where 1 is the maximum; inactive = score below 0.9.

Assay [1] concerns the target Retinoic acid receptor RXR-alpha (Homo sapiens) (UniProt P19793). Put plainly: ATG_RXRa_TRANS: Attagene TRANS-FACTORIAL HepG2 Assay for human Retinoid X Receptor alpha (RXRa) (AID 2283012; active = hit-call score of the fitted dose curve at least 0.9, where 1 is the maximum). An outline of the steps: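 Chimeric NR-GAL4 trans-activation in HepG2, 24 h treatment; reporter transcripts quantified by fluorescence on capillary electrophoresis, analysed for upward change from DMSO.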

In assay [2] the target is human Retinoid X Receptor beta (RXRb), RXRB (gene 6257) (UniProt P28702). Put plainly: ATG_RXRb_TRANS: Attagene TRANS-FACTORIAL HepG2 Assay for human Retinoid X Receptor beta (RXRb) (AID 2283013; active = hit-call score of the fitted dose curve at least 0.9, where 1 is the maximum). An outline of the steps:
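After a 24 h incubation with test chemical, transfected HepG2 cells carrying NR-Gal4 fusions and GAL4-UAS reporter transcription units yield RNA whose reporter cDNA is FAM-labelled, HpaI-cut and sized by capillary electrophoresis; increases over DMSO are scored.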

Read-out in assay [3]: E-selectin (Homo sapiens) (UniProt P16581)
Description: BSK_3C_Eselectin: BioMAP Diversity Plus: 3C Assay for Eselectin Biomarker Activity (AID 2283015).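 Also: cell surface E-selectin protein quantified by ELISA 24 h after dosing.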 Particulars: primary human endothelial cells (HUVEC); actives raise or lower the signal. The method in brief:
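Human vascular endothelium from umbilical vein is exposed to test chemicals for 24 h. E-selectin levels are read by ELISA and compared with DMSO controls.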

Read-out in assay [4]: Interleukin-1 alpha (IL1a), IL1A (gene 3552)
Description: BSK_BE3C_IL1a: BioMAP Diversity Plus: BE3C Assay for Interleukin-1 alpha (IL1a) Biomarker Activity (AID 2283016). The following applies: primary human bronchial epithelial cells; actives raise or lower the signal. An outline of the steps:
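Measured in human lung primary bronchial epithelial cells: IL-1a by ELISA at 24 h after dosing, with bidirectional fitting against DMSO.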

Read-out in assay [5]: Monocyte Chemoattractant Protein-1 (MCP1), CCL2 (gene 6347)
Put plainly: BSK_3C_MCP1: BioMAP Diversity Plus: 3C Assay for Monocyte Chemoattractant Protein-1 (MCP1) Biomarker Activity (AID 2283017). Particulars: primary human endothelial cells (HUVEC); actives raise or lower the signal. An outline of the steps:
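Endothelial cells from human umbilical vein are dosed with chemical, cultured 24 h, then assayed for MCP-1 by ELISA; both increases and decreases are modelled against DMSO controls.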

Read-out in assay [6]: Monocyte Chemoattractant Protein-1 (MCP1), CCL2 (gene 6347)
Description: BSK_4H_MCP1: BioMAP Diversity Plus: 4H Assay for Monocyte Chemoattractant Protein-1 (MCP1) Biomarker Activity (AID 2283018). The following applies: primary human endothelial cells (HUVEC); actives raise or lower the signal. The method in brief:
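Primary human umbilical vein endothelium is exposed to chemical for 24 h before MCP-1 is assayed by ELISA. Concentration-response fitted bidirectionally relative to DMSO.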

Read-out in assay [7]: Human Leukocyte Antigen - DR isotype (HLADR), HLA-DRA (gene 3122)
Put plainly: BSK_3C_HLADR: BioMAP Diversity Plus: 3C Assay for Human Leukocyte Antigen - DR isotype (HLADR) Biomarker Activity (AID 2283019).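 As to outcome: ELISA of cell-surface HLA-DR on HUVEC 24 h after dosing.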 The following applies: primary human endothelial cells (HUVEC); actives raise or lower the signal. An outline of the steps:
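Endothelial cells from human umbilical vein are treated with test chemical; after 24 h, HLA-DR levels are measured by ELISA. Data are fitted in both directions using DMSO as the baseline.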

Read-out in assay [8]: Interleukin-8 (IL8), CXCL8 (gene 3576)
Put plainly: BSK_3C_IL8: BioMAP Diversity Plus: 3C Assay for Interleukin-8 (IL8) Biomarker Activity (AID 2283020). The following applies: primary human endothelial cells (HUVEC); actives raise or lower the signal. An outline of the steps:
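Using DMSO-treated wells as the baseline, bidirectional curve fitting was applied to ELISA-measured IL-8 from human umbilical vein endothelial cultures sampled 24 h after compound addition.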

Read-out in assay [9]: Monokine induced gamma interferon (MIG), CXCL9 (gene 4283)
Put plainly: BSK_3C_MIG: BioMAP Diversity Plus: 3C Assay for Monokine induced gamma interferon (MIG) Biomarker Activity (AID 2283021). The following applies: primary human endothelial cells (HUVEC); actives raise or lower the signal. The method in brief:
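ELISA-measured MIG in dosed HUVEC 3C cultures at 24 h, analysed by bidirectional fitting with DMSO defining baseline activity.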

A short description of assay [10]: BSK_3C_SRB: Viability Assessment in the BioMAP Diversity Plus: 3C Assay (AID 2283023).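 Also: fitted both ways against DMSO so a hit may be signal rise or drop.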 The following applies: primary human endothelial cells (HUVEC). An outline of the steps:
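Cells were dosed with chemical, cultured 24 h, fixed with 10% TCA, stained with 0.1% SRB and read at 560 nm. Human umbilical vein endothelium was used; DMSO served as negative control and baseline.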

Read-out in assay [11]: Matrix Metallopeptidase 1 (MMP1), MMP1 (gene 4312)
Put plainly: BSK_BE3C_MMP1: BioMAP Diversity Plus: BE3C Assay for Matrix Metallopeptidase 1 (MMP1) Biomarker Activity (AID 2283024). The following applies: primary human bronchial epithelial cells; actives raise or lower the signal. An outline of the steps: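 In this multiplexed primary-cell system, human bronchial epithelium received chemicals for 24 h before an ELISA for MMP1. Values reflect bidirectional fits normalised to the DMSO baseline.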

Assay [12] is described as follows: BSK_3C_Vis: BioMAP Diversity Plus: 3C Assay for Morphology Visualization (AID 2283025).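 Also: fitted both ways so gain or loss versus DMSO counts.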 The following applies: primary human endothelial cells (HUVEC). An outline of the steps: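 Light-microscopy morphology readout, 24 h exposure, human primary umbilical vein endothelium; analysed relative to DMSO with bidirectional fitting.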
Read-out in assay [13]: Pselectin, SELP (gene 6403)
Put plainly: BSK_4H_Pselectin: BioMAP Diversity Plus: 4H Assay for Pselectin Biomarker Activity (AID 2283026). The following applies: primary human endothelial cells (HUVEC); actives raise or lower the signal. The method in brief:
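Bidirectional fits against DMSO gave the endpoint. Cells: primary human umbilical vein endothelium, chemical-treated for 24 h before ELISA detection of P-selectin.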

Assay [14] is described as follows: BSK_4H_SRB: Viability Assessment in the BioMAP Diversity Plus: 4H Assay (AID 2283027).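 Also: cells exposed to compound for 24 h before staining.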 The following applies: primary human endothelial cells (HUVEC). An outline of the steps:
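Cytotoxicity read-out in primary human endothelial cells: after 24 h compound exposure, cells were TCA-fixed (10%), stained with 0.1% SRB and absorbance taken at 560 nm. Values fitted in both directions relative to DMSO.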

Read-out in assay [15]: Thrombomodulin, THBD (gene 7056)
Description: BSK_3C_Thrombomodulin: BioMAP Diversity Plus: 3C Assay for Thrombomodulin Biomarker Activity (AID 2283029). Particulars: primary human endothelial cells (HUVEC); actives raise or lower the signal. The method in brief:
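In a multiplexed primary-cell system, human umbilical vein endothelium received chemical and was assayed 24 h later for thrombomodulin by ELISA. Parallel cultures were SRB-stained (0.1% SRB after 10% TCA fixation, read at 560 nm) to flag cytotoxicity.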

Read-out in assay [16]: Urokinase-type plasminogen activator receptor (uPAR), PLAUR (gene 5329)
Put plainly: BSK_4H_uPAR: BioMAP Diversity Plus: 4H Assay for Urokinase-type plasminogen activator receptor (uPAR) Biomarker Activity (AID 2283030). Particulars: primary human endothelial cells (HUVEC); actives raise or lower the signal. An outline of the steps: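 Chemicals are dosed onto human vascular endothelial primary cells (umbilical vein). After 24 h, uPAR is read by ELISA. Gain or loss of signal is fitted relative to DMSO.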

Read-out in assay [17]: Vascular endothelial growth factor receptor 2 (Homo sapiens) (UniProt P35968)
Put plainly: BSK_4H_VEGFRII: BioMAP Diversity Plus: 4H Assay for Vascular endothelial growth factor receptor 2 (VEGFR2) Biomarker Activity (AID 2283031). Particulars: primary human endothelial cells (HUVEC); actives raise or lower the signal. An outline of the steps:
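VEGFRII levels on human vascular endothelial primary cells were determined by ELISA at 24 hours post-dosing, with gain- or loss-of-signal fitted against DMSO controls.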

Assay [18] deals with human Thyroid Receptor alpha (THRa1), THRA (gene 7067) (UniProt P10827). Description: ATG_THRa1_TRANS: Attagene TRANS-FACTORIAL HepG2 Assay for human Thyroid Receptor alpha (THRa1) (AID 2283014; active = hit-call score of the fitted dose curve at least 0.9, where 1 is the maximum). An outline of the steps:
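First, HepG2 cells receive multiple GAL4-UAS reporter units and the chimeric receptor. They are then dosed for 24 h, after which RNA is reverse-transcribed, amplified, labelled, HpaI-cut and sized by capillary electrophoresis; gain relative to DMSO is scored.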

In assay [19] the target is human Vitamin D Receptor (VDR), VDR (gene 7421) (UniProt P11473). Description: ATG_VDR_TRANS: Attagene TRANS-FACTORIAL HepG2 Assay for human Vitamin D Receptor (VDR) (AID 2283022; active = hit-call score of the fitted dose curve at least 0.9, where 1 is the maximum). An outline of the steps:
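Fluorescence of labelled reporter cDNA fragments, resolved by capillary electrophoresis, gives mRNA induction after 24 h treatment of HepG2 cells carrying transfected Gal4-fusion reporter units. Activity is fitted in the positive direction with DMSO as baseline.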

Assay [20] in a line: BSK_BE3C_SRB: Viability Assessment in the BioMAP Diversity Plus: BE3C Assay (AID 2283028). Particulars: primary human bronchial epithelial cells. The method in brief: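 Overt cytotoxicity was assessed as total protein in confluent human primary bronchial epithelial cultures 24 h after chemical addition, using 0.1% sulforhodamine B staining read at 560 nm.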

Chain of human Retinoid X Receptor beta (RXRb), RXRB (gene 6257) (P28702 whole entry, looked up, the tested form may be a part): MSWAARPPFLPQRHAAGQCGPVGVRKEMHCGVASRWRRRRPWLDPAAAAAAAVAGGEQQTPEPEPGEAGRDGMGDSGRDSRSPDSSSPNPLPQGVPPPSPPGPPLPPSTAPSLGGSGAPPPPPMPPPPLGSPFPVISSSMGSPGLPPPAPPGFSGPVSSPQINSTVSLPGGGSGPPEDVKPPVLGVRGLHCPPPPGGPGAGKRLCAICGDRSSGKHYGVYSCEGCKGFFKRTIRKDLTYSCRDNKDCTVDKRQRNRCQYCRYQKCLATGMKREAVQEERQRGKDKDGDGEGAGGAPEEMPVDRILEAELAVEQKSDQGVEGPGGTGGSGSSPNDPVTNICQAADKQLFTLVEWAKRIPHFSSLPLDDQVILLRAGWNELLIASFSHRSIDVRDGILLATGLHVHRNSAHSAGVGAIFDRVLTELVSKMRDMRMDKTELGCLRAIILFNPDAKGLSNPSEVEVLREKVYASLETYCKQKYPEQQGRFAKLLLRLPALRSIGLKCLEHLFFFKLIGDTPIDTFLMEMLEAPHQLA
Chain of E-selectin (Homo sapiens) (P16581 whole entry, looked up): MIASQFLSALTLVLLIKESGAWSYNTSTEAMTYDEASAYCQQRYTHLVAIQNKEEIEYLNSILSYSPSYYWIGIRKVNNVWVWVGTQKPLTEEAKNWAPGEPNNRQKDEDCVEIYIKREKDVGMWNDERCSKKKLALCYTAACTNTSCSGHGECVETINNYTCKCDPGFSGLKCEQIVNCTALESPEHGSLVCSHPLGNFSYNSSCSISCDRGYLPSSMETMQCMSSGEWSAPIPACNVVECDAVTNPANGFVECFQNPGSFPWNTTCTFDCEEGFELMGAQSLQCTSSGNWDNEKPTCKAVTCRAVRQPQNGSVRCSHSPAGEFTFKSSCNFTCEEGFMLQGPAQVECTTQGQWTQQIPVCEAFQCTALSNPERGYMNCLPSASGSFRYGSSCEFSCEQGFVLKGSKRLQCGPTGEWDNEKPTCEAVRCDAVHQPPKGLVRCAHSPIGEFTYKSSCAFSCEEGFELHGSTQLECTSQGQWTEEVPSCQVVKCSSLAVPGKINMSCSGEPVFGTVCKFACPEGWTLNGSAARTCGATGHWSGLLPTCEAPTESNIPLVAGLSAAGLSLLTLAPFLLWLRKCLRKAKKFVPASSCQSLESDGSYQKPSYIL
Chain of Retinoic acid receptor RXR-alpha (Homo sapiens) (P19793 whole entry, looked up, the tested form may be a part): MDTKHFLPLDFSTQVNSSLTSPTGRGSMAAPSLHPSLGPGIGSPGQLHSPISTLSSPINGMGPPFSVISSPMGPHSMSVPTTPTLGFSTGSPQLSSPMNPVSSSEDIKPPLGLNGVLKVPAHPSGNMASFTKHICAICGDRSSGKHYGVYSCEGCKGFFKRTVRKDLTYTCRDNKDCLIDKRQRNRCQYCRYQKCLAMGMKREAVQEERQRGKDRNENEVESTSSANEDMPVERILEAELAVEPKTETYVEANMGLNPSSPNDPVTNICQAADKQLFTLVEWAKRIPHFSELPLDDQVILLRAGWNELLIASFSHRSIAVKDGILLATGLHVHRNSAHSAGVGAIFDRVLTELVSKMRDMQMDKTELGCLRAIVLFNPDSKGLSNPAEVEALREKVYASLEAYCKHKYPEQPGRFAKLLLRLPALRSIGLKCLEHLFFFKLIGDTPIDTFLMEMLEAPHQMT
Chain of human Vitamin D Receptor (VDR), VDR (gene 7421) (P11473 whole entry, looked up, the tested form may be a part): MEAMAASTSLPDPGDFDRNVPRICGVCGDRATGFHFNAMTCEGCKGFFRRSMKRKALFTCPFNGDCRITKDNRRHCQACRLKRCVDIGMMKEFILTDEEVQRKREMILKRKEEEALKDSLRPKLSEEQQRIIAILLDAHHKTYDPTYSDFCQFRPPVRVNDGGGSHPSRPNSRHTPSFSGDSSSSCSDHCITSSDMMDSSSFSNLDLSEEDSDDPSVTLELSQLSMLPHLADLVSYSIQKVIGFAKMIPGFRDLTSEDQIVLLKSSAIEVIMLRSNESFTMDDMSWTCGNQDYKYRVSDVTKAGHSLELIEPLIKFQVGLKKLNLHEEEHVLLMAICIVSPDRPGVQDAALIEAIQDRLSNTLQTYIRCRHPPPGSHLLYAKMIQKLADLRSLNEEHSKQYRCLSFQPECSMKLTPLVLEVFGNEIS
Chain of human Thyroid Receptor alpha (THRa1), THRA (gene 7067) (P10827 whole entry, looked up, the tested form may be a part): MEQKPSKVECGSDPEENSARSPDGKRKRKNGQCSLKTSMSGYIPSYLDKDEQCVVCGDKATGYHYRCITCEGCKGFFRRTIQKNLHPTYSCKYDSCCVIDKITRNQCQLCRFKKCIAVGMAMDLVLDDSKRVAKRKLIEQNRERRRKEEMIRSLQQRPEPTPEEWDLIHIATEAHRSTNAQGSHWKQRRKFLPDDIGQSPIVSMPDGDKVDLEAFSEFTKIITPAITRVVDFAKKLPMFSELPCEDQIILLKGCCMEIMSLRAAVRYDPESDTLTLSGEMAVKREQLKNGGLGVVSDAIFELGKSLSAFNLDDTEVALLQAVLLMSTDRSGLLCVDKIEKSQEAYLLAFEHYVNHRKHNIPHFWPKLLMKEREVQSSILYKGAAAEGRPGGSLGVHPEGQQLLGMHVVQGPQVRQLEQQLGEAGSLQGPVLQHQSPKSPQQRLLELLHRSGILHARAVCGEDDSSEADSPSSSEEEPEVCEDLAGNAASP

As for `Oc1ccc2c(c1)OC[C@@H](N1CCC(O)(c3ccc(F)cc3)CC1)[C@H]2O`, the result in [1], in assay [2], in [3], in assay [4], in assay [5] and in assay [6] was inactive. In addition, the outcome in assay [7], in assay [8], in [9], in [10], in [11] and in [12] was inactive. Further, the outcome in [13], in assay [14], in assay [15], in assay [16] and in assay [17] was inactive.

With `C1CCC(SSC2CCCCC2)CC1`, the compound was classed as inactive in assay [1], in assay [2], in assay [18], in [3], in assay [4] and in assay [5]. The result in assay [6], in assay [8], in [9], in assay [19], in [10] and in assay [11] was inactive. The result in assay [12], in assay [13], in assay [14], in [15], in assay [16] and in assay [17] was inactive.

Turning to `CC=Cc1ccc(O)c(OC)c1`, the result in assay [1], in assay [3], in assay [4], in assay [5], in assay [6] and in assay [7] was inactive. Moreover, the result in assay [8], in [9], in [10], in assay [11], in assay [12] and in assay [13] was inactive. Besides, the result in assay [14], in assay [20], in assay [15], in assay [16] and in assay [17] was inactive.

For `Cc1ccc(C)c(C)c1`, the compound was called inactive in assay [1], in assay [3], in [4], in [5], in assay [6] and in assay [7]. Further, the result in [8], in assay [9], in assay [10], in assay [11], in assay [12] and in [13] was inactive. Besides, the result in assay [14], in assay [20], in assay [15], in assay [16] and in assay [17] was inactive.

With `CN1CCN(Cc2cc(-c3ccc4[nH]c(=O)oc4c3)co2)[C@@H](c2ccc(F)cc2)C1`, the outcome in assay [1], in assay [3], in assay [4], in [8], in assay [9] and in assay [19] was inactive. Further, the result in assay [11], in assay [14], in assay [15] and in assay [17] was inactive. For the same compound, the AC50 in assay [5] is 17.6 µM (active); in assay [6], 3.68 µM (active); in assay [7], 27.6 µM (active); in assay [10], 28.2 µM (active); in assay [13] it was 17.6 µM (active); in [16] it was 11.3 µM (active).

In the case of `C=CCc1ccc(O)c(OC)c1`, the compound was called inactive in assay [1], in assay [3], in [4], in assay [5], in [6] and in assay [8]. Moreover, the result in assay [9], in assay [10], in [11], in assay [12], in assay [13] and in [14] was inactive. The outcome in assay [20], in assay [15], in assay [16] and in assay [17] was inactive. In [2], the AC50 is 63.2 µM (active).

On to `CCCCCCCCCCCCCCCC`, for which the compound was classed as inactive in [1], in assay [18], in assay [3], in [4], in assay [5] and in assay [6]. In addition, the outcome in assay [8], in [9], in assay [10], in assay [11], in [12] and in [13] was inactive. The result in [14], in assay [20], in [15], in assay [16] and in assay [17] was inactive.

Take `C=CCOC(=O)c1ccccc1C(=O)OCC=C`: the compound was classed as inactive in assay [1], in assay [2], in assay [3], in assay [4], in assay [5] and in assay [6]. Moreover, the outcome in assay [8], in [9], in assay [10], in assay [11], in assay [12] and in assay [13] was inactive. Further, the outcome in assay [14], in assay [20], in assay [15], in assay [16] and in [17] was inactive.

By AC50 is commonly meant the concentration giving half of the maximal activity seen.
